# Peg3 prom inh-1: inhibitors of Peg3 promoter | HeLa PEG-Prom luciferase reporter, luminescence, overnight | inhibition, % at 20 µM | 360,000 compounds, 1.7% hits;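 active = inhibition of at least 50% at 20 µM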
# HIF-2a inh: blocks HIF-2a reporter activity. 360,000 compounds, 0.72% hits. 786-0 RCC cells HIF-2a reporter, luciferase luminescence, overnight. inhibition, % at 18.8 µM;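 active = inhibition of the luminescence signal of 40% or more relative to plate controls, in a single-dose primary screen at 18.75 µM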
# ABHD5-PLIN5 inh: inhibitors of human ABHD5-perilipin-5 interaction. AID 602281. inhibition, % at 4 µM. Split G. princeps luciferase complementation, luminescence, 4 h. Q00G26+Q8WTS1. 360,000 compounds, 0.78% hits;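 active = inhibition above the mean inhibition across every tested compound plus 3 SD, cut at about 22% in these data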;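 also: 0% = DMSO only wells and the 100% control is not disclosed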
# Target sequence (Q00G26 whole entry, looked up): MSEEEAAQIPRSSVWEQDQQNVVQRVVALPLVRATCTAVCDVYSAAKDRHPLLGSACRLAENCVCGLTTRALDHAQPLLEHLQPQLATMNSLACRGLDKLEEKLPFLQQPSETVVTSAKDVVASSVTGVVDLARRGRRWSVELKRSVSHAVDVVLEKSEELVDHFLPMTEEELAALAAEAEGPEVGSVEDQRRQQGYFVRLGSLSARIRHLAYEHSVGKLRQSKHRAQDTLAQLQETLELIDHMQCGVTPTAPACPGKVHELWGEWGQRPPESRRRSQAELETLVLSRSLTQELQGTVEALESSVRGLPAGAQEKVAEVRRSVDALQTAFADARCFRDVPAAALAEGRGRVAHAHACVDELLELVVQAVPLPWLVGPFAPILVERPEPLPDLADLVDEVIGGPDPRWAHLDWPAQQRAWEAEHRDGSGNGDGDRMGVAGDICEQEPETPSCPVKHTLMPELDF
# Target sequence (Q8WTS1 whole entry, looked up): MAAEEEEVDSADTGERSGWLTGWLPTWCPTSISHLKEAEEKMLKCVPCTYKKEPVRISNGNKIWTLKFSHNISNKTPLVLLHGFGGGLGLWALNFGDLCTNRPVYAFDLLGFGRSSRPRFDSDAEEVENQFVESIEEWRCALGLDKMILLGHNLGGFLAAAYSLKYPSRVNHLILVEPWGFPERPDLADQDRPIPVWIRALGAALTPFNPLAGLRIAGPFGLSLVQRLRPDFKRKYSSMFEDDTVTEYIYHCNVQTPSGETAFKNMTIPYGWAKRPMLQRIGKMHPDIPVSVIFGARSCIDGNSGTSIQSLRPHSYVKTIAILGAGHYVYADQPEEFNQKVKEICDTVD
# KKLEB tox: reduces viability of KKLEB cystic fibrosis airway cells. activity change (cytotoxicity), % at 5 µM. AID 602141. 360,000 compounds, 0.36% hits. KKLEB CF airway cells viability, ATPlite luminescence, overnight; stronger effect = lower value; cells stimulated with P. aeruginosa culture filtrate;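 active = corrected activity change at or below -50% at 5 µM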
# CF NFkB block: inhibitors of cystic fibrosis induced NF-kB. KKLEB NF-kB-GFP reporter, PAF-induced, GFP fluorescence overnight. inhibition, % at 5 µM. 360,000 compounds, 0.86% hits. AID 588850;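 active = at least 50% inhibition at 5 µM, scaled per plate between neutral and stimulator controls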;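 also: PAF is a Pseudomonas aeruginosa culture filtrate used as stimulus; plate controls were PAF-stimulated DMSO wells for no effect and unstimulated DMSO wells for full effect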
# Mdm2-MdmX inh: human Mdm2/MdmX binding inhibition. O15151+Q00987. SaOS-2 split-luciferase Mdm2/MdmX complementation, luminescence. inhibition, % at 8 µM. 330,000 compounds, 3% hits. AID 485346;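 active = inhibition of at least 50% at 8 µM in the primary screen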
# Peg3 prom inh-2: confirmation of Peg3 promoter inhibitors; AID 602417; 1,300 compounds, 84% hits; shares compounds with Peg3 prom inh-1; HeLa PEG-Prom luciferase reporter, luminescence, overnight; inhibition, % at 20 µM;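 active = at 20 µM dose, 40% or more inhibition averaged across four replicates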
# CF NFkB conf: CF NF-kB inhibition confirmation, single concentration. shares compounds with CF NFkB block. KKLEB CF airway cells, PAF-induced NF-kB-GFP fluorescence, overnight. inhibition, % at 5 µM. 1,300 compounds, 64% hits; in the data active = inhibition above about 40%;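 also: stimulus PAF is a Pseudomonas aeruginosa filtrate and not platelet activating factor; plate controls were DMSO wells with stimulus for no effect and unstimulated DMSO wells for full effect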
# ABHD5 PLIN5 conf: ABHD5-PLIN5 interaction inhibition, confirmed. inhibition, % at 4 µM. AID 651612. biochemical ABHD5-PLIN5 interaction, luminescence. shares compounds with ABHD5-PLIN5 inh. 2,200 compounds, 67% hits; in the data active = inhibition above about 23%;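 also: 0% = DMSO vehicle wells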
# HNF4 split-luc: HNF4 split-luciferase signal hit, counter-screen | shares compounds with ABHD5-PLIN5 inh | HNF4 dimerization, luminescence, biochemical | inhibition, % at 4 µM | 2,200 compounds, 77% hits;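 active = mean inhibition across replicate wells exceeding the computed hit threshold, cut at about 13% in these data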;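 also: light from luciferase halves that rejoin when HNF4 fusion proteins dimerize; 0% = DMSO only wells and the 100% control is not given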
# HIF-2a inh conf: HIF-2a inhibition, single concentration confirmation; inhibition, % at 18.8 µM; 1,800 compounds, 56% hits; AID 651580; 786-0 RCC cells, HIF-2a luciferase reporter luminescence, overnight; shares compounds with HIF-2a inh;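 active = mean inhibition across four replicates of at least 40 percent at the single tested concentration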
# HIF-1a cs: counter-screen for HIF-2a inhibitors: HIF-1a inhibition in MiaPaCa-2 cells; shares compounds with HIF-2a inh; MiaPaCa-2 HIF-1a luciferase reporter, desferoxamine, overnight; inhibition, % at 18.8 µM; 1,800 compounds, 72% hits;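 active = mean inhibition of the reporter signal across four replicates at the single tested dose of 50% or more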
# The depositor's hits bear a star; . = no result shown. Only some compounds are listed: those with a hit (about 4.6% of all), similar ones and a draw of the others.
SMILES,Peg3 prom inh-1,HIF-2a inh,ABHD5-PLIN5 inh,KKLEB tox,CF NFkB block,Mdm2-MdmX inh,Peg3 prom inh-2,others
O=c1c2ccccc2nc(/C=C/c2ccc(O)cc2)n1-c1ccccc1O,-28,-28,-4,1,-3,39,.,
CCN(CC)C(=O)c1ccc(NC(=O)Nc2ccccc2F)cc1,56*,27,7,-5,0,-74,45*,
COc1cccc2c1C(=O)c1c(O)c3c(c(O)c1C2=O)CC(O)(C(C)=NO)CC3OC1CC(N)C(O)C(C)O1 (configuration not stated),99*,-11,-4,-12,-254,.,99*,
O=C1NC(=O)N(Cc2ccc(F)cc2)C(=O)/C1=C\C=C\c1ccco1,62*,22,29*,-3,78*,9,66*,ABHD5 PLIN5 conf=96*;HNF4 split-luc=62*
O=C(Cc1ccccc1)OCCNC(=O)c1cccnc1,7,7,4,0,11,18,.,
CN1C2CCC1CC(OC(=O)c1ccc(Cl)cc1)C2 (configuration not stated),14,19,0,0,9,26,.,
CC(=O)NC(Cc1ccc(N(CCCl)CCCl)cc1)C(=O)O (configuration not stated),10,3,4,-1,-5,0,.,
O=C1NC(=S)N(c2ccccc2F)C(=O)/C1=C\c1cccs1,102*,84*,-8,4,12,8,83*,
COc1cc(CC2(CCc3ccncc3)C(=O)NC(=O)NC2=O)cc(OC)c1OC,5,9,-5,-18,18,23,.,
Cc1cccc(C)c1-n1nnnc1C(c1ccccc1OC(F)(F)F)N1CCC(n2c(=O)[nH]c3ccccc32)CC1 (configuration not stated),52*,-16,6,-28,73*,.,68*,CF NFkB conf=0
CC1=CC(O)C(O)C2(C)C1CC1OC(=O)C(O)C3C(C)C(O)C4(O)OCC13C42 (configuration not stated),68*,35,-1,5,-5,.,45*,
O=C1NC(=S)NC(=O)C1=Cc1cccc2cc3ccccc3cc12,107*,-13,-1,-36,95*,.,100*,
O=C1NC2C(=CC(O)C(O)C2O)c2cc3c(c(O)c21)OCO3 (configuration not stated),100*,85*,-11,-64*,89*,.,98*,HIF-2a inh conf=84*;HIF-1a cs=106*
Cn1cccc1/C=C1/C(=O)NC(=S)N(Cc2ccc(F)cc2)C1=O,106*,27,9,-3,33,42,63*,
CC1=CC(O)C(O)C2(C)C1CC1OC(=O)CC3C(C)C(O)C(=O)C2C13CO (configuration not stated),91*,46*,2,12,-16,.,20,HIF-2a inh conf=36;HIF-1a cs=-65
O=Cc1cn(Cc2ccc(F)cc2)c2ccccc12,78*,10,0,-5,20,16,69*,
C/C=C1/C[N+]2(C)CCC34C(=C(C=O)[C@H]1C[C@@H]32)Nc1ccccc14 (some centres not stated),-7,1,3,4,8,19,.,
CC(=O)OC1CC2(O)C3CCC4CC(O)CCC4(C)C3CCC2(C)C1C1=CC(=O)OC1 (configuration not stated),97*,69*,-2,-50,90*,.,99*,
O=C1NCN(c2ccccc2)C12CCN(C(c1cccs1)c1nnnn1-c1ccc3c(c1)OCCO3)CC2 (configuration not stated),39,17,2,-25,0,.,.,
COc1ccc(-n2nnnc2C(C2CC2)N2CCC(n3c(=O)[nH]c4ccccc43)CC2)cc1 (configuration not stated),58*,9,4,-16,-3,.,58*,
COc1cc(/C=C/c2nc3ccccc3c(=O)n2-c2cccc(O)c2)ccc1O,47,23,6,-4,-20,42,.,
CSc1ncc(/C=C2/C(=O)NC(=O)N(c3ccc(C)cc3)C2=O)cn1,0,6,18,10,15,-19,.,
COc1ccc(C(c2nnnn2-c2c(C)cccc2C)N2CCC(n3c(=O)[nH]c4ccccc43)CC2)cc1 (configuration not stated),59*,-4,13,-12,60*,.,48*,CF NFkB conf=-1
CC(CN1CCOCC1)C(C#N)(c1ccccc1)c1ccccc1 (configuration not stated),-3,-2,7,1,-35,.,.,
Cc1nc2ccccc2c(=O)n1-c1cc([N+](=O)[O-])cc([N+](=O)[O-])c1,3,4,-3,4,-4,12,.,
SMILES,Peg3 prom inh-1,HIF-2a inh,ABHD5-PLIN5 inh,KKLEB tox,CF NFkB block,Mdm2-MdmX inh,Peg3 prom inh-2,others
CC(C)(C)C(=O)C(Oc1ccc(Cl)cc1)n1cncn1 (configuration not stated),-6,15,-3,-10,-7,.,.,
COc1ccc(N=Nc2c(O)[nH]c(=S)[nH]c2=O)cc1,-202,-200,7,0,-4,0,.,
S=P(NCCNP(=S)(N1CC1)N1CC1)(N1CC1)N1CC1,21,8,4,3,-5,.,.,
O=Cc1cn(Cc2ccc([N+](=O)[O-])cc2)c2ccccc12,91*,-4,2,-5,-8,-16,80*,
Cc1ccc(N=C(/N=C(\N)N[N+](=O)[O-])Nc2ccc(C)cc2)cc1,3,12,5,-7,-11,-6,.,
Cc1ccc(OP2(=O)Nc3cc(C)c(C)cc3S2)cc1 (configuration not stated),-226,-8,0,10,-72,.,.,

# Compound activity: PubChem, several laboratories
